Laboratory results published in PubChem BioAssay (NCATS).
Records with an inconclusive call do not appear. Active and inactive are the calls of the source. The call rests on the fitted dose curve; in most records, active means well fitted cell-killing curve with a large enough effect; inconclusive means small, poorly fitted or top-dose-only effect, or effect the other way; inactive means no such curve, though single readings can be large or run the other way.

test: Quantitative High-Throughput drug screen in 47 multiple myeloma cell lines against the NCATS MIPE library collection: MMM1_PLB cell viability assay (AID 1918976); conditions: MMM1 myeloma cells viability, CellTiter-Glo, 48 h; series mostly up to 45.8 µM; further: nearly all actives have a fitted effect of over 35% in size
Excerpt: PI: Beverly A. Mock Ph.D.
Laboratory of Cancer Biology and Genetics,
Center for Cancer Research, National Cancer Institute,
National Institute of Health, Bethesda, Maryland
Drug resistance and disease progression are common in multiple myeloma (MM) patients, underscoring the need for new therapeutic combinations. […] We hypothesized that effective combinations would reduce MYC expression and enhance p16 activity. […] These preclinical data identify potentially useful drug combinations for evaluation in drug-resistant MM and reveal potential mechanisms of combined drug sensitivity.
Described herein is the primary MIPE qHTS used to cherrypick compounds. Validated compounds were then further tested for potential synergistic activiy.
[1] Peat TJ, Gaikwad SM, Dubois W, Gyabaah-Kessie N, Zhang S, Gorjifard S, Phyo Z, Andres M, Hughitt VK, Simpson RM, Miller MA, Girvin AT, Taylor A, Williams D, D'Antonio N, Zhang Y, Rajagopalan A, Flietner E, Wilson K, Zhang X, Shinn P, Klumpp-Thomas C, McKnight C, Itkin Z, Chen L, Kazandijian D, Zhang J, Michalowski AM, Simmons JK, Keats J, Thomas CJ, Mock BA. Drug combinations identified by high-throughput screening promote cell cycle transition and upregulate Smad pathways in myeloma. Cancer Lett. 2023 Aug 1;568:216284. doi: 10.1016/j.canlet.2023.216284. Epub 2023 Jun 24. PMID: 37356470; PMCID: PMC10408729.
SEQUENCE No. (e.g., 1, 2, 3, etc.); […] (e.g., Cells, Incubation, Reagent, etc.); VALUE and DESCRIPTION.
1; Cells; 5 uL; white, solid bottom 1536-well Greiner assay plate.
2; Compounds; 23 nL; Kalypsis pin tool (Wako USA) equipped with a 1536-well pin head to transfer to the assay plates.
3; Incubation; 48 hours; 37C incubation.
4; Reagent;5uL; CellTiter Glo (Promega).
5; Detector; 425V; Luminescence; Viewlux PerkinElmer.
NOTES (numbers refer to Sequence numbers above)
1. The cell-based screening methods employed in this study were like those previously published. Briefly, the corresponding myeloma cell lines were screened in 1,536-well plates with 500 cells, 5-uL per well for inhibition of cell viability (assessed by measuring ATP levels with CellTiterGlo).
2. NCATS MIPE 4.0 library of approved and investigational drugs were added using the Kalypsis pin tool. Wells treated with DMSO only for 100% viability and media only for 0% viability were used as controls.
3. The assay plates were covered and incubated for 48 hours in a 37C, 5% CO2 incubator with controlled humidity.
4. After 48 hours, CellTilter-GloTM luminescent substrate mix (Promega) reagent was added to the assay plate and plates we incubated for 5 min at room temperature.
5. Signal was measured as median relative luminescence units on a ViewLux (PerkinElmer) multiplate reader.
[1] Heske CM, Davis MI, Baumgart JT, Wilson K, Gormally MV, Chen L, Zhang X, Ceribelli M, Duveau DY, Guha R, Ferrer M, Arnaldez FI, Ji J, Tran HL, Zhang Y, Mendoza A, Helman LJ, Thomas CJ. Matrix Screen Identifies Synergistic Combination of PARP Inhibitors and Nicotinamide Phosphoribosyltransferase (NAMPT) Inhibitors in Ewing Sarcoma. Clin Cancer Res. 2017 Dec 1;23(23):7301-7311. doi: 10.1158/1078-0432.CCR-17-1121. Epub 2017 Sep 12. PMID: 28899971; PMCID: PMC6636827.
Potency means the concentration at half of the fitted maximal effect.

| SMILES | Potency |
| --- | --- |
| COC(=O)Nc1nc2ccc(Sc3ccccc3)cc2[nH]1 | 18.7 µM (active) |
| CC(C)C[C@H](NC(=O)[C@H](CCc1ccccc1)NC(=O)CN1CCOCC1)C(=O)N[C@@H](Cc1ccccc1)C(=O)N[C@@H](CC(C)C)C(=O)[C@@]1(C)CO1 | 0.0833 µM (active) |
| CO[C@@]12[C@H](COC(N)=O)C3=C(C(=O)C(C)=C(N)C3=O)N1C[C@@H]1N[C@@H]12 | 23.5 µM (active) |
| CNCC[C@H](Oc1cccc2ccccc12)c1cccs1 | 29.6 µM (active) |
| N=C(N)c1ccc(OCCCCCOc2ccc(C(=N)N)cc2)cc1 | 14.8 µM (active) |
| COc1cc(NCc2ccc3nc(N)nc(N)c3c2C)cc(OC)c1OC | 8.33 µM (active) |
| CCOC(=O)[C@H](CCc1ccccc1)N[C@H]1CS[C@H](c2cccs2)CN(CC(=O)O)C1=O | 16.6 µM (active) |
| CNC(=O)c1cc(Oc2ccc(NC(=O)Nc3ccc(Cl)c(C(F)(F)F)c3)cc2)ccn1 | 16.6 µM (active) |
| O=C(O)c1cccnc1 | 1.48 µM (active) |
| Cc1nnc(NS(=O)(=O)c2ccc(N)cc2)s1 | inactive |
| CCCCc1oc2ccc(NS(C)(=O)=O)cc2c1C(=O)c1ccc(OCCCN(CCCC)CCCC)cc1 | 7.43 µM (active) |
| CN(CCOc1ccc(CC2SC(=O)NC2=O)cc1)c1ccccn1 (stereo not given) | 14.8 µM (active) |
| COc1ccc2cc3[n+](cc2c1OC)CCc1cc2c(cc1-3)OCO2 | 6.62 µM (active) |
| C#CCN[C@@H]1CCc2ccccc21 | 23.5 µM (active) |
| Cc1onc(-c2ccccc2Cl)c1C(=O)N[C@@H]1C(=O)N2[C@@H]1SC(C)(C)[C@@H]2C(=O)O | inactive |
| Cc1ccc(S(=O)(=O)N[C@@H](Cc2ccccc2)C(=O)CCl)cc1 | 20.9 µM (active) |
| NC(N)=NC(N)=NCCc1ccccc1 | 5.26 µM (active) |
| COc1ccc(-c2ccc3cc(C(=O)O)ccc3c2)cc1C12CC3CC(CC(C3)C1)C2 | 2.64 µM (active) |
| Oc1c(Cl)cc(Cl)c2cccnc12 | 16.6 µM (active) |
| COc1ccc2c(c1)c(CC(=O)OCC(=O)O)c(C)n2C(=O)c1ccc(Cl)cc1 | 4.18 µM (active) |

| SMILES | Potency |
| --- | --- |
| OCc1ccc(-c2nn(Cc3ccccc3)c3ccccc23)o1 | 1.05 µM (active) |
| CC[C@H](C)C(=O)O[C@H]1C[C@@H](C)C=C2C=C[C@H](C)[C@H](CC[C@@H]3C[C@@H](O)CC(=O)O3)[C@H]21 | 14.8 µM (active) |
| OC(Cn1cncn1)(Cn1cncn1)c1ccc(F)cc1F | 10.5 µM (active) |
| CN(Cc1cc(Br)cc(Br)c1N)C1CCCCC1 | 33.2 µM (active) |
| COc1cc([C@@H]2c3cc4c(cc3[C@H](O)[C@H]3COC(=O)[C@H]23)OCO4)cc(OC)c1OC | inactive |
| CC(C)(C)NC(=O)[C@H]1CC[C@H]2[C@@H]3CC[C@H]4NC(=O)C=C[C@]4(C)[C@H]3CC[C@]12C | inactive |
| Nc1[nH]c(=O)ncc1F | 8.33 µM (active) |
| CN(C)c1ccc(C(=C2C=CC(=[N+](C)C)C=C2)c2ccc(N(C)C)cc2)cc1 | 0.132 µM (active) |
| C1CCC(C(CC2CCCCN2)C2CCCCC2)CC1 (stereo not given) | 8.33 µM (active) |
| O=C(O)C1CCCN(CCC=C(c2ccccc2)c2ccccc2)C1 (stereo not given) | inactive |
| CC(C)(C)C(=O)OCOP(=O)(COCCn1cnc2c(N)ncnc21)OCOC(=O)C(C)(C)C | 18.7 µM (active) |
| CC1=CC(=O)c2ccccc2C1=O | 8.33 µM (active) |
| COc1ccc(C(=O)CC(=O)c2ccc(C(C)(C)C)cc2)cc1 | 4.69 µM (active) |
| Nc1nc(N)nc(-c2cc(Cl)ccc2Cl)n1 | 0.0526 µM (active) |
| COc1cc2ncnc(Nc3cccc(Cl)c3)c2cc1OC | 11.8 µM (active) |
| COc1cc2nc(N3CCCN(C)CC3)nc(NC3CCN(Cc4ccccc4)CC3)c2cc1OC | 5.26 µM (active) |
| CC(=O)Oc1ccccc1C(=O)Nc1ncc([N+](=O)[O-])s1 | 10.8 µM (active) |
| CNNCc1ccc(C(=O)NC(C)C)cc1 | 8.33 µM (active) |
| Nc1nc(F)nc2c1ncn2[C@@H]1O[C@H](CO)[C@@H](O)[C@@H]1O | 0.469 µM (active) |
| CCc1c2c(nc3ccc(OC(=O)N4CCC(N5CCCCC5)CC4)cc13)-c1cc3c(c(=O)n1C2)COC(=O)[C@]3(O)CC | 0.935 µM (active) |
